Data from PubChem BioAssay AID1159580 (chemical genetic matrix, 2015).
Where “and” joins values, the source holds several entries; their conditions need not be identical. Equal entries are not always repeated. About 2,000 (36%) of roughly 5,500 compounds were called active. Roughly 18% stayed inconclusive and do not appear here. Rule as the data show it: active = normalized growth mostly below about 0.91 (no sharp cut-off); inconclusive = no clear call, values can overlap the other calls; inactive = mostly above about 0.92. The list shows a part of the results.

Test: chemical genetic growth profiling, strain panel (AID 1159580);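 also: tested at 20 µM; growth read once vehicle control cultures reached saturation at 30 °C; 1 = growth at the plate median or of vehicle wells; lower values mean less growth of the strain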
Details: S. cerevisiae deletion strains, growth OD

Measured: normalized growth

CN(C)C(=O)Oc1cccc([N+](C)(C)C)c1
inactive: locus YAL021C, strain ccr4, hits give low values 0.987 | locus YAL026C, strain drs2, hits give low values 1 | locus YAL030W, strain snc1, hits give low values 1 | locus YAL040C, strain CLN3, hits give low values 1 | locus YBL061C, strain skt5, hits give low values 1.01 | locus YBR009C, strain hhf1, hits give low values 1 | locus YBR021W, strain FUR4, hits give low values 0.992 | locus YBR023C, strain chs3, hits give low values 0.988 | locus YBR171W, strain sec66, hits give low values 0.992 | locus YBR229C, strain ROT2, hits give low values 0.985 | locus YBR231C, strain swc5, hits give low values 0.988 | locus YBR279W, strain paf1, hits give low values 1 | locus YCL011C, strain gbp2, hits give low values 0.996 | locus YCL016C, strain dcc1, hits give low values 0.992 | locus YCL029C, strain bik1, hits give low values 0.978 | locus YCL061C, strain MRC1 (second series), hits give low values 1 | locus YCL061C, strain MRC1, hits give low values 0.996 | locus YCL069W, strain vba3, hits give low values 1 | locus YCR088W, strain abp1, hits give low values 0.99 | locus YDL005C, strain med2, hits give low values 0.983 | locus YDL035C, strain GPR1, hits give low values 0.997 | locus YDL040C, strain nat1, hits give low values 0.992 | locus YDL074C, strain BRE1, hits give low values 1.05 | locus YDL101C, strain DUN1, hits give low values 0.986 | locus YDL134C, strain PPH21, hits give low values 0.987 | locus YDL185W, strain tfp1, hits give low values 0.98 | locus YDL192W, strain arf1, hits give low values 0.98 | locus YDR001C, strain nth1, hits give low values 0.998 | locus YDR069C, strain doa4, hits give low values 0.978 | locus YDR101C, strain arx1, hits give low values 0.977 | locus YDR137W, strain rgp1, hits give low values 1.01 | locus YDR150W, strain NUM1, hits give low values 1 | locus YDR159W, strain sac3, hits give low values 0.978 | locus YDR162C, strain NBP2, hits give low values 0.999 | locus YDR195W, strain ref2 1.01 | locus YDR297W, strain sur2, hits give low values 0.996 | locus YDR318W, strain mcm21, hits give low values 0.98 | locus YDR334W, strain swr1, hits give low values 1 | locus YDR335W, strain msn5, hits give low values 1.01 | locus YDR363W, strain ESC2, hits give low values 1.04 | locus YDR388W, hits give low values 0.986 | locus YDR392W, strain spt3, hits give low values 0.996 | locus YDR502C, strain sam2, hits give low values 0.977 | locus YEL003W, strain gim4, hits give low values 1.01 | locus YEL037C, strain rad23, hits give low values 0.998 | locus YEL061C, strain CIN8 (second series), hits give low values 1 | locus YEL061C, strain CIN8, hits give low values 0.994 | locus YER002W, strain NOP16, hits give low values 1.01 | locus YER015W, strain faa2, hits give low values 1 | locus YER016W, strain bim1, hits give low values 1.01 | locus YER110C, hits give low values 0.991 | locus YER111C, strain swi4, hits give low values 1.02 | locus YER155C, strain BEM2 (second series), hits give low values 1.01 | locus YER155C, strain BEM2, hits give low values 0.974 | locus YER167W, strain BCK2, hits give low values 0.987 | locus YFR010W, strain ubp6, hits give low values 0.996 | locus YGL078C, strain dbp3, hits give low values 0.983 | locus YGL086W, strain mad1, hits give low values 0.997 | locus YGL167C, strain pmr1, hits give low values 1.07 | locus YGL173C, strain kem1, hits give low values 1.01 | locus YGL227W, strain vid30, hits give low values 0.992 | locus YGL240W, strain doc1, hits give low values 0.986 | locus YGL248W, strain PDE1, hits give low values 0.993 | locus YGL253W, strain hxk2, hits give low values 1.01 | locus YGR135W, strain pre9, hits give low values 0.981 | locus YGR229C, strain SMI1, hits give low values 1.02 and 1.01 | locus YGR252W, strain gcn5, hits give low values 1.06 | locus YHR013C, strain ard1, hits give low values 1.02 | locus YHR027C, strain rpn1, hits give low values 0.99 | locus YHR030C, strain SLT2, hits give low values 0.992 and 0.979 | locus YHR079C, strain IRE1 (second series), hits give low values 0.979 | locus YHR079C, strain IRE1, hits give low values 0.961 | locus YHR094C, strain hxt1, hits give low values 0.989 | locus YHR129C, strain ARP1, hits give low values 0.989 | locus YHR142W, strain chs7, hits give low values 1.03 | locus YHR200W, strain rpn10, hits give low values 0.981 | locus YIL066C, strain RNR3, hits give low values 0.996 | locus YIL073C, strain SPO22, hits give low values 0.965 | locus YIL125W, strain kgd1, hits give low values 0.998 | locus YIR030C, strain dcg1, hits give low values 0.983 | locus YJL092W, strain hpr5, hits give low values 0.996 | locus YJL095W, strain BCK1 (second series), hits give low values 0.996 | locus YJL095W, strain BCK1, hits give low values 1.01 and 0.988 | locus YJL115W, strain asf1, hits give low values 1 | locus YJL129C, strain trk1, hits give low values 0.987 | locus YJL134W, strain LCB3, hits give low values 0.986 | locus YJL154C, strain vps35, hits give low values 1.01 | locus YJL164C, strain tpk1, hits give low values 1.01 | locus YJL166W, strain qcr8, hits give low values 0.999 | locus YJL168C, strain set2, hits give low values 0.988 | locus YJL187C, strain SWE1 (second series), hits give low values 0.987 | locus YJL187C, strain SWE1, hits give low values 0.992 | locus YJR043C, strain POL32, hits give low values 1.02 | locus YJR066W, strain TOR1, hits give low values 0.947
